Screening results from PubChem BioAssay.
G9a inh – inhibitors of human histone lysine methyltransferase G9a; G9a H3K9 monomethylation, AlphaScreen, 2 h; 8.8% of 350,000 active; Potency, µM (highest dose often 102 µM), actives largely listed as inhibitors; further: nearly all actives have a fitted effect of over 75% in size
Target sequence (Q96KQ7 913-1193 limits assumed): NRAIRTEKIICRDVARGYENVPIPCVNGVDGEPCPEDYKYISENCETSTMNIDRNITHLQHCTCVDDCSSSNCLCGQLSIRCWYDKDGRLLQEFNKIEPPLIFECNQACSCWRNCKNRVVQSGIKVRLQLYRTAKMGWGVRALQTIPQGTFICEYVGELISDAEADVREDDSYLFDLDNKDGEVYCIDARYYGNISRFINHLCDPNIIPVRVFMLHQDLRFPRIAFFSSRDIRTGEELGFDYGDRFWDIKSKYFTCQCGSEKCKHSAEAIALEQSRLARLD
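G9a (20 nM) was preincubated 15 min with compound, then reacted 2 h at room temperature with 500 nM biotin-H3K9 peptide and 20 µM SAM. Monomethyl-H3K9 detected by AlphaScreen using anti-H3K9me1 antibody.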
BAZ2B inh – inhibitors of human BAZ2B bromodomain | Potency, µM (titrated, usually from 114 µM), actives largely listed as inhibitors | AID 504333 | Q9UIF8 | 4.4% of 360,000 active | AlphaScreen BAZ2B-H3K14Ac peptide displacement; further: nearly all actives have a fitted effect of over 60% in size
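AlphaScreen displacement: compounds (up to 110uM) incubated 30 min at room temperature with a preformed 50 nM BAZ2B/50 nM biotinylated H3K14Ac peptide complex in PBS pH 7.4 with Tween-20. Donor and acceptor beads at 10 ug/mL final added, 20 min light-protected before reading.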
HP1b chromo inh – inhibitors of HP1-beta chromodomain binding to methylated histone tails | P83916 | AID 540317 | Potency, µM (highest dose often 114 µM), hits mostly inhibitors | AlphaScreen HP1-beta / biotin-H3K9me3 peptide binding | 0.56% of 390,000 active; further: nearly all actives have a fitted effect of over 70% in size
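HP1-beta protein (50 nM final) preincubated 30 min at room temperature with biotinylated H3(1-18)K9me3 peptide (50 nM) in PBS pH 7.4, 0.01% Tween-20, then compound added for 30 min. AlphaScreen streptavidin donor/nickel chelate acceptor beads (10 ug/mL final), 30 min dark, luminescence read.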
PLK1 PBD block – inhibitors of human PLK1 polo-box domain binding; P53350; Plk1 PBD binding of FITC phosphopeptide, fluorescence polarization; Potency, µM, hits mostly inhibitors; 2.8% of 360,000 active; AID 720504; further: series mostly up to about 57 µM; nearly all actives have a fitted effect of over 65% in size
PI5P4K alpha inh – blocks human PI5P4K alpha kinase activity | PI5P4Kalpha enzyme, ADP-Glo luminescence, 60 min; active compounds read low | max response, % | 1.2% of 330,000 active; active means max response of -50% or lower; inconclusive means between -30% and -50%; inactive means -30% or higher; further: value at the top dose of about 77 µM
Target sequence (P48426 whole entry, looked up): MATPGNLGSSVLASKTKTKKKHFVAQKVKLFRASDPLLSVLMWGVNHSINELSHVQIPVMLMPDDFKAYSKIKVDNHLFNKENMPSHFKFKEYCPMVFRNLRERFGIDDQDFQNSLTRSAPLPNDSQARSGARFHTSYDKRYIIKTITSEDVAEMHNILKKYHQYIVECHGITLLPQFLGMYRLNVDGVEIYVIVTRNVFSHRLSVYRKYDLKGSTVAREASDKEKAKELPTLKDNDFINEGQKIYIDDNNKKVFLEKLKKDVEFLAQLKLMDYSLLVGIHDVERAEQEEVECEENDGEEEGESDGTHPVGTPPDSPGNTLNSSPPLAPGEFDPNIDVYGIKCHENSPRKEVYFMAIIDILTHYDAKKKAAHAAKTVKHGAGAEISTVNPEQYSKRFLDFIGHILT
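Quantitative HTS of the MLSMR library against PI5P4Kalpha with substrate. ATP added last at 5 microM final; room temperature, 60 minutes. Remaining ATP depleted, ADP converted and read as luminescence.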
JMJD2A Tudor inh – JMJD2A Tudor domain (human) inhibition | O75164 | AlphaScreen JMJD2A-Tudor / H3K4me3 peptide binding | 4.4% of 390,000 active | Potency, µM (highest dose often 114 µM), most hits filed as inhibitors; further: nearly all actives have a fitted effect of over 50% in size
A number is an active result; n = inactive; u = inconclusive; x = no result shown; [ ] = dose if it differs, or a comment. Sampled rows, rich in hits. Any-hit rate of the full collection: about 12%. Unless noted, the call rests on the fitted dose curve; in most records, active means well fitted curve in the direction sought with a large enough effect; inconclusive means small, poorly fitted or top-dose-only effect, or another doubt; inactive means no such curve, though single readings can be large; an effect the other way counts as inactive or inconclusive.

SMILES	G9a inh	BAZ2B inh	HP1b chromo inh	PLK1 PBD block	PI5P4K alpha inh	JMJD2A Tudor inh
C/C(=N\NC(=O)c1ccc(Cl)cc1)c1ccccn1	x	7.94µM	n	n	n	25.1µM
CN(C)c1ccc(C(C(=O)NCc2ccccc2)N(Cc2ccco2)C(=O)c2snc(C(N)=O)c2N)cc1 (stereo not drawn)	35µM	u	n	n	n	u
CC12CCC=CC1C(c1ccc(/C=C/c3ccccc3)cc1F)N(Cc1ccccc1)C2=O (stereo not drawn)	x	x	n	x	x	n
CCOc1ccc(CN2CCNC(=O)C2CC(=O)N(C)Cc2nonc2C)cc1 (stereo not drawn)	50µM	n	n	n	n	n
COc1ccc(CNC(=O)CCC2N=C3c4ccccc4N=C(SCC(=O)NCC4CCCO4)N3C2=O)cc1 (stereo not drawn)	n	n	n	n	n	n
CCOC(=O)C1=C(CN2CCN(c3ccccc3)CC2)NC(=O)NC1c1ccc(C)cc1 (stereo not drawn)	n	x	n	x	x	n
O=c1c2ccccc2nc(SCc2nnc(-c3ccccc3Br)o2)n1-c1ccccc1	n	n	n	n	x	n
Oc1ccc(C(=S)N2CCCC2)cc1	x	n	n	24µM	n	n
O=C1C(=O)N(C2CCS(=O)(=O)C2)C(c2cccc(O)c2)/C1=C(/O)c1ccc(Cl)cc1 (stereo not drawn)	31.6µM	79.4µM	n	n	n	u
COc1ccc(-c2nc3sc(CCNC(=O)C(=O)Nc4ccc(C)c(C)c4)c(C)n3n2)cc1	n	n	n	x	x	n
O=[N+]([O-])c1nc2ccccc2[nH]1	x	x	n	n	n	n
Cn1c(=S)c2[nH]c(SCc3cccnc3)nc2n(C)c1=O	x	x	n	n	n	8.91µM
CCc1nnc(NS(=O)(=O)c2ccccc2)s1	n[0.501 µM]	n	n	n	n	n
Cc1sc(N)nc1-c1c(C)n(C)c2ccccc12	45µM	u	n	u	n	n
Cn1c(=O)cc2c3c(c(N4CCCCC4)ccc31)C(=O)c1ccccc1-2	14µM	10µM	u	n	n	35µM
Cn1c(=O)c(=O)n(C)c2cc(N3CCOCC3)c(NS(=O)(=O)c3ccc(F)c(Cl)c3)cc21	n	n	n	n	n	n
Cc1ccc(CNS(=O)(=O)c2ccc(C(F)(F)F)cc2)n1C	45µM	u	n	n	n	n
Cc1c(C(=O)OC(C)C)sc(N)c1C(=O)OC(C)C	u	n	n	n	n	n
Cc1ccc(CN2CCSc3ccc(C(=O)NCc4ccccn4)cc32)cc1	40µM	u	n	n	n	u
N#Cc1ccc(CN2CCN(C(=O)c3cn(Cc4ccccc4)nc3-c3cccnc3)CC2)cc1	u	n	n	n	n	n
Cc1cc(C(=O)N/N=C/c2cc(Cl)cc([N+](=O)[O-])c2O)n[nH]1	x	50.1µM	n	n	n	u
COc1ccc(C2NC(=O)NC(C)=C2[N+](=O)[O-])cc1OC (stereo not drawn)	n	n	n	n	n	n
COc1ccc(OC)c(NC(=O)C(Cc2ccccc2)NS(=O)(=O)c2ccc3c(c2)CCC(=O)N3)c1 (stereo not drawn)	n	n	n	x	x	n
S=C(NCCCN1CCOCC1)N1CCN(c2nc(-c3ccc(Cl)cc3)cs2)CC1	n	n	n	n	n	u
CN(C(=O)COC(=O)c1ccc(=O)n(Cc2ccccc2)n1)c1ccccc1	n	n	n	17µM	u	u
SMILES	G9a inh	BAZ2B inh	HP1b chromo inh	PLK1 PBD block	PI5P4K alpha inh	JMJD2A Tudor inh
COc1ccc(-c2nnc(SCC(=O)Nc3cc(C)on3)n2N)cc1OC	50µM	n	n	n	n	n
COc1ccccc1-c1sc2cc3c(cc2c1C#Cc1cncn1C)OCO3	x	x	n	n	n	20µM
CCCC(=O)Nc1ccc(NC(=S)NC(=O)c2cccs2)cc1	31.6µM	u	n	u	n	n
O=C(N/N=C/c1c(O)ccc2ccccc12)Nc1ccccc1	x	x	n	n	n	n
O=C1CN(S(=O)(=O)c2ccccc2Cl)CCN1	n[0.501 µM]	n	n	15µM	n	n
Cc1ccc(N2C(=O)c3[nH]nc(-c4ccc(Cl)cc4)c3C2c2ccc(F)cc2)cc1 (stereo not drawn)	n	x	n	x	x	n
Cc1nc2cc(-c3ccsc3-n3c(C)ccc3C)[nH]n2c(=O)c1Cl	u	50µM	n	n	u	u
CC(C)NCC(O)Cn1c2c(c3ccccc31)CCc1c-2cnn1-c1ccccc1 (stereo not drawn)	u	u	u	n	n	50.1µM
CCCCNc1cc(N2CCN(C3CCCCC3)CC2)c2noc3c2c1C(=O)c1ccccc1-3	u	5µM	n	x	x	u
Cc1nnsc1C(=O)NNc1ccc(Cl)cc1	x	n	n	n	n	n
CN1CCN(c2ccc(-c3nc(-c4ccccc4)no3)cc2[N+](=O)[O-])CC1	n	u	n	x	x	n
CSc1ccccc1NC(=O)c1c(Br)cnn1C	n	n	n	n	n	n
S=C(NCC1CCCO1)N1CCN(c2cccc(Cl)c2)CC1 (stereo not drawn)	n	n	n	n	n	n
CC(C)[C@H](N)c1nnc2n1N=C(c1ccc(Cl)cc1)CS2	u	n	n	n	n	n
COc1ccc(C(=S)N2CCOCC2)cc1OS(=O)(=O)c1ccc(Br)cc1	45µM	n	n	n	n	n
CN(CC(=O)Nc1ccccc1Cl)C(=O)COC(=O)CSc1ccc(F)cc1	n[2.33 µM]	n	n	n	n	n
Cc1ccc(CN(C(=O)c2ccco2)C(C(=O)NC2CCCC2)c2cccnc2)cc1 (stereo not drawn)	n	n	n	n	n	n
Cc1c(CC(=O)NCCCO)c(=O)oc2cc3c(cc12)CCC(C)(C)O3	n	n	n	n	n	n
CSc1nsc(NC(=O)CCNC(=O)c2ccc([N+](=O)[O-])cc2)n1	u	n	n	24µM	n	u
Cc1c(CC(=O)NCC(=O)O)c(=O)oc2cc3c(cc12)CCC(C)(C)O3	n	n	n	n	n	n
C=CCn1c(=S)[nH]c2sc3c(c2c1=O)CCC3	3.2µM	n	n	u	x	n
O=C(N/N=C/c1cccnc1)c1cc(O)c(O)c(O)c1	32µM	45µM	u	u	n	28µM
O=C(Nc1ccc(NC(=O)C2CCCCC2)nc1)c1ccccn1	28µM	u	n	n	n	u
CCN1C(=O)C(CC(=O)Nc2ccc(OC)cc2)N(CCN2CCOCC2)C1=S (stereo not drawn)	n	n	n	n	n	n
CCOc1ccc(-c2csc(NC(=O)c3ccco3)n2)cc1	39.8µM	n	n	n	n	n
COc1ccc(CNC(=O)C(C)n2nc(C)c3c(C)n(-c4ccc(C)cc4)nc3c2=O)cc1 (stereo not drawn)	n	n	n	21µM	n	u
